The text below walks through data of ChEMBL document CHEMBL1201862, “PubChem BioAssay data set” (2004).

The structures appear in SMILES notation. Out of some 220,000 compounds screened, about 16,000 (7.3%) were called active. Inconclusive results (about 25%) are left out. The rule behind the calls is not given here. Only a selection was taken, and actives are over-represented in it overall.

This test has as its target T1, Aldehyde dehydrogenase 1A1 (Homo sapiens) (UniProt P00352).
T1 sequence (whole entry): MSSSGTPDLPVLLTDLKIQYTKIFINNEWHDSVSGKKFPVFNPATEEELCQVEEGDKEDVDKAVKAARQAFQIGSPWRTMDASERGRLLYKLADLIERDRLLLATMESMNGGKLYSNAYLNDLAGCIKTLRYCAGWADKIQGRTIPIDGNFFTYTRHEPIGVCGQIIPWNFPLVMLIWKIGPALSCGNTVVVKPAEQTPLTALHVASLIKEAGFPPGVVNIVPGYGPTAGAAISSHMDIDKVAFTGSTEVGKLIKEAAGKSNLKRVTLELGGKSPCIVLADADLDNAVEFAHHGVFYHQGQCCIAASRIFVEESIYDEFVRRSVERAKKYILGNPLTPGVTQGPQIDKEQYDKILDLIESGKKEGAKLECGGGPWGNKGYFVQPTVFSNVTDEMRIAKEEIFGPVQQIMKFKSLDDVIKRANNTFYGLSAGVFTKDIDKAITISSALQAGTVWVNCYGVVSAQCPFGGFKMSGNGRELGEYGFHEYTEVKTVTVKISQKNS
Briefly: qHTS Assay for Inhibitors of Aldehyde Dehydrogenase 1 (ALDH1A1). [Related pubchem assays: 1030 (qHTS Validation Assay for Inhibitors of aldehyde dehydrogenase 1 (ALDH1A1))]. It counts as functional.
For the compound `CC(C)C1SC(N/N=C/c2ccco2)=NC1=O` (centres undefined), the Potency was 200 µM (active).
For the compound `CCc1ccc(Oc2coc3cc(OCC(=O)Nc4cc(C)ccc4C)ccc3c2=O)cc1`, the Potency result was “inactive”.
The same measure for `C[C@@H]1C[C@H]2[C@@H]3C[C@H](F)C4=CC(=O)C=C[C@]4(C)[C@@]3(F)[C@@H](O)C[C@]2(C)[C@@]1(O)C(=O)CO`: “inactive”; for `O=C(/C=C/c1ccc(Cl)cc1)c1cccs1`: 12.6 µM (active).
In the case of `O=C(Cn1c2ccccc2c(=O)c2cc([N+](=O)[O-])ccc21)Nc1ccccc1Cl`, the Potency entry is “inactive”.
For the compound `CC(=O)OCc1ccccc1`, the Potency was 20 µM (active).
Then `N#CC1=C(N)Oc2c(oc(CO)cc2=O)C12C(=O)Nc1ccc(Cl)cc12` (centres undefined), with “inactive”; and `COc1ccc(N2CC(C(=O)OCC(=O)c3cccc(OC)c3)CC2=O)cc1` (centres undefined), with 224 µM (active); and `O=C(c1no[n+]([O-])c1C(=O)c1csc2ccccc12)c1csc2ccccc12`, with 3.55 µM (active).
Take `CCOC(=O)CN1C(=O)N[C@@H](c2cccc(C(F)(F)F)c2)C(C(=O)OC)=C1C`: the Potency result is “inactive”.
On to `O=C(N/N=C/c1ccc2c(c1)OCO2)c1ccc(Br)o1`, for which the Potency entry is “inactive”.
Then `CC(C(=O)NN=C(c1ccccc1)c1ccccc1)N1CCCC1` (centres undefined), with “inactive”.
For `CCOC(=O)N1CCN(c2nc3ccccc3nc2C(C#N)C(=O)NCCc2ccccc2)CC1` (centres undefined), the Potency was 398 µM (active).
Then `O=C(O)c1ccc2c(c1)CC(c1ccccc1)OC2=O` (centres undefined), with “inactive”.
